# In PubChem BioAssay (Tox21):
# Inconclusive results are not listed. A number with no mark means an inactive call. The call rests on the fitted dose curve; in most records, active means well fitted curve in the direction sought with a large enough effect in the repeat runs; inconclusive means weak or mixed curves; inactive means no such curve, though single readings can be large; an effect the other way counts as inactive or inconclusive.
# Experiment: qHTS assay to identify small molecule agonists of the RXR signaling pathway - cell viability counter screen (AID 1159529); further: nearly all actives have a fitted effect of over 50% in size
# Conditions: RXR-alpha-bla HEK293T viability, CellTiter-Glo, 16 h; series mostly up to 76.8 µM; activity change, negative = cytotoxicity: at the top concentration
# Method in brief: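 Cell viability is measured by CellTiter-Glo luminescence, 30 min at room temperature, in wells already read for beta-lactamase. Engineered HEK 293T cells (RXR-alpha-UAS-bla) are dosed 16 hr at 37 C. Tetraoctyl ammonium bromide serves as positive control.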
# On the % scale 0 is the no-effect control and ±100 the full control effect.
row,Structure (SMILES),"activity change, negative = cytotoxicity"
1,NC(CO)C(=O)NNCc1ccc(O)c(O)c1O (stereo not drawn),-21.8% [at 35.3 µM]
2,CCCCCCCCCCl,1.7%
3,CCOC(=O)c1ncn2c1CN(C)C(=O)c1cc(F)ccc1-2,2.26% [at 35.3 µM]
4,N[C@@H](CCC(=O)N[C@@H](CS)C(=O)NCC(=O)O)C(=O)O,-1.04% [at 15.8 µM]
5,Cc1cc(C(C)(C)C)c(O)c(C)c1CC1=NCCN1,0.26% [at 35.3 µM]
6,O=C(O)Cc1ccc(Cl)cc1Cl,-1.14%
7,O=C(OCc1ccccc1)C(=O)OCc1ccccc1,3.48%
8,CC(C)C(=O)OCCc1ccccc1,0.173%
9,COc1cc(C(=S)N2CCOCC2)cc(OC)c1OC,11.8% [at 35.3 µM]
10,COc1ccc(S(=O)(=O)N2c3ccc(Cl)cc3[C@@](O)(c3ccccc3Cl)[C@H]2C(=O)N2CCC[C@@H]2C(N)=O)cc1OC,-12.5% [at 35.3 µM]
11,Cc1ccccc1C(=O)Nc1ccc(C(=O)N2CCCC(N(C)C)c3ccccc32)cc1 (stereo not drawn),-16.2% [at 35.3 µM]
12,CCCCCCCCC1CCC(=O)O1 (stereo not drawn),-4.78%
13,NS(=O)(=O)c1ccc(NC(=O)CCC(=O)O)cc1,4.72% [at 35.3 µM]
14,CCCCCCCCCCCCCC,2.93%
15,CC(=O)OC(C)OC(=O)C(C)c1ccc(-c2ccccc2)c(F)c1 (stereo not drawn),-6.32% [at 35.3 µM]

# Experiment: qHTS assay to identify small molecule antagonists of the retinoid acid receptor (RAR) signaling pathway - cell viability counter screen (AID 1159551); further: nearly all actives have a fitted effect of over 35% in size
# Conditions: C3RL4 cells viability, ATP luminescence (CellTiter-Glo), 6 h; series mostly up to 92.4 µM; activity change, negative = cytotoxicity: at the top concentration
# Method in brief: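 C3RL4 RARE-luciferase line; cpds + retinol 1 uM final, 6 h, 37 C/5% CO2; CellTiter-Glo ATP luminescence, 30 min RT.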
row,Structure (SMILES),"activity change, negative = cytotoxicity"
1,CC(CO)c1ccccc1 (stereo not drawn),0.603%
2,CCOc1cc([N+](=O)[O-])c(OCC)cc1N1CCOCC1,-0.204%
3,CC(=O)c1sc(C)nc1C,6.51%
4,O=S(O)(O)=S,0.445% [at 8.39 µM]
5,CCO[Si](CCCS)(OCC)OCC,2.84%
6,N[C@@H](COP(=O)(O)O)C(=O)O,-0.284% [at 19 µM]
7,Brc1ccc(-c2ccccc2)cc1,2.26%
8,CCCCC(CC)COCCO (stereo not drawn),0.263%
9,CN1C(C)(C)CCCC1(C)C,-0.709% [at 42.5 µM]
10,Nc1nnc(-c2cccc(Cl)c2Cl)c(N)n1,-0.982% [at 42.5 µM]
11,COc1nccnc1NS(=O)(=O)c1ccc(N)cc1,2.19% [at 42.5 µM]
12,Nc1ncnc(Nc2ccccc2)n1,1.64% [at 42.5 µM]
13,CC1=CCC(C(C)C)=CC1,-0.986%
14,CN1CCN(CC(=O)N2c3ccccc3C(=O)Nc3cccnc32)CC1,0.488% [at 8.39 µM]
15,CCCOC(=O)C(C)O (stereo not drawn),3.83%
16,CCOCCOCCOCC,6.5%
17,CC(=C(CCOC(=O)C(C)C)SSC(CCOC(=O)C(C)C)=C(C)N(C=O)Cc1cnc(C)nc1N)N(C=O)Cc1cnc(C)nc1N,-0.0749% [at 42.5 µM]
18,COc1ccc(-c2cc(=O)c3c(O)cc(O[C@@H]4O[C@H](CO[C@@H]5O[C@@H](C)[C@H](O)[C@@H](O)[C@H]5O)[C@@H](O)[C@H](O)[C@H]4O)cc3o2)cc1O,4.4% [at 42.5 µM]
19,Cc1c(I)c(=O)n(-c2ccccc2)n1C,3.11% [at 42.5 µM]

row,Structure (SMILES),"activity change, negative = cytotoxicity"
1,CCCCCCCCSCC,3.32%
2,CCC(C=O)CC,1.84%
3,COc1cc(NS(=O)(=O)c2ccc(N)cc2)nc(OC)n1,0.339% [at 42.5 µM]
4,CCN(CC)CC(=O)Nc1c(C)cccc1C,-0.0251% [at 42.5 µM]
5,NC(CO)C(=O)NNCc1ccc(O)c(O)c1O (stereo not drawn),-0.771% [at 42.5 µM]
6,CCCCCCCCCCl,1.75%
7,CCOC(=O)c1ncn2c1CN(C)C(=O)c1cc(F)ccc1-2,-0.267% [at 42.5 µM]
8,N[C@@H](CCC(=O)N[C@@H](CS)C(=O)NCC(=O)O)C(=O)O,0.178% [at 19 µM]
9,Cc1cc(C(C)(C)C)c(O)c(C)c1CC1=NCCN1,-0.0388% [at 42.5 µM]
10,O=C(O)Cc1ccc(Cl)cc1Cl,0.546%
11,O=C(OCc1ccccc1)C(=O)OCc1ccccc1,0.0265%
12,CC(C)C(=O)OCCc1ccccc1,0.993%
13,COc1cc(C(=S)N2CCOCC2)cc(OC)c1OC,4.17% [at 42.5 µM]
14,COc1ccc(S(=O)(=O)N2c3ccc(Cl)cc3[C@@](O)(c3ccccc3Cl)[C@H]2C(=O)N2CCC[C@@H]2C(N)=O)cc1OC,2.66% [at 42.5 µM]
15,Cc1ccccc1C(=O)Nc1ccc(C(=O)N2CCCC(N(C)C)c3ccccc32)cc1 (stereo not drawn),-0.0178% [at 42.5 µM]
16,CCCCCCCCC1CCC(=O)O1 (stereo not drawn),-0.277%
17,NS(=O)(=O)c1ccc(NC(=O)CCC(=O)O)cc1,2.53% [at 42.5 µM]
18,CCCCCCCCCCCCCC,-1%
19,CC(=O)OC(C)OC(=O)C(C)c1ccc(-c2ccccc2)c(F)c1 (stereo not drawn),2.35% [at 42.5 µM]
